Test [1] relates to Plasmodium falciparum Sir2 (PF13_0152, Sir2A). Description: Plasmodium falciparum Sir2A binding compounds – biochemical, small-molecule microarray, 635 nm fluorescence, primary screen (AID 1098).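 Further: score merges spot fluorescence intensity with its signal-to-noise ratio.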 The conditions noted are these: fluorescence 635 nm, higher = more signal.
A short description of test [2]: probe aDKK1 binding to arrayed compounds – biochemical, biotinylated probe, 635/667 nm fluorescence, primary screen (AID 1099).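 Further: score merges 667nm spot fluorescence with signal to noise across triplicate slides; reference of the scale not given here.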 Conditions: small-molecule microarray, higher = more signal.
A short description of test [3]: probe aCHRDL2 binding to arrayed compounds – biochemical, biotinylated probe, 635/667 nm fluorescence, primary screen (AID 1100). The conditions noted are these: small-molecule microarray, higher = more signal.
Test [4] in a line: change in splice reporter luminescence, either direction, cell-based, HEK293, spliceosome inhibition project, primary screen (AID 1101).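 Further: HEK293 cells carrying a splicing-competent luciferase reporter gene; test concentration not given here.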 The conditions noted are these: HEK293 splicing luciferase reporter, 24 h, higher = more signal, called active from +8 up or from −8 down. A general note: In a reporter assay the amount or activity of a reporter protein is the signal.
Test [5] addresses Fibroblast growth factor 10 (Homo sapiens) (UniProt O15520). Briefly: compounds binding fibroblast growth factor 10 – biochemical, small-molecule microarray, 635 nm fluorescence, primary screen (AID 1102). The conditions noted are these: FGF10 binding, fluorescence 635 nm, higher = more signal.
For test [6], the system named is glycogen synthase kinase-3 (GSK3A per assay name; protocol says GSK3B). Briefly: compounds binding glycogen synthase kinase-3 – biochemical, small-molecule microarray, 635 nm fluorescence, GSK3A, primary screen (AID 1103). Further: the record names both GSK3A and GSK3B. Conditions: fluorescence 635 nm, higher = more signal.
In test [7] the target is Epidermal growth factor receptor (Homo sapiens) (UniProt P00533). Description: compounds binding epidermal growth factor receptor – biochemical, small-molecule microarray, 635 nm fluorescence, primary screen (AID 1104).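 Further: score merges 667 nm emission intensity with spot signal to noise over triplicate slides.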 Conditions: EGFR binding, higher = more signal.
Chain of Epidermal growth factor receptor (Homo sapiens) (P00533 whole entry, looked up): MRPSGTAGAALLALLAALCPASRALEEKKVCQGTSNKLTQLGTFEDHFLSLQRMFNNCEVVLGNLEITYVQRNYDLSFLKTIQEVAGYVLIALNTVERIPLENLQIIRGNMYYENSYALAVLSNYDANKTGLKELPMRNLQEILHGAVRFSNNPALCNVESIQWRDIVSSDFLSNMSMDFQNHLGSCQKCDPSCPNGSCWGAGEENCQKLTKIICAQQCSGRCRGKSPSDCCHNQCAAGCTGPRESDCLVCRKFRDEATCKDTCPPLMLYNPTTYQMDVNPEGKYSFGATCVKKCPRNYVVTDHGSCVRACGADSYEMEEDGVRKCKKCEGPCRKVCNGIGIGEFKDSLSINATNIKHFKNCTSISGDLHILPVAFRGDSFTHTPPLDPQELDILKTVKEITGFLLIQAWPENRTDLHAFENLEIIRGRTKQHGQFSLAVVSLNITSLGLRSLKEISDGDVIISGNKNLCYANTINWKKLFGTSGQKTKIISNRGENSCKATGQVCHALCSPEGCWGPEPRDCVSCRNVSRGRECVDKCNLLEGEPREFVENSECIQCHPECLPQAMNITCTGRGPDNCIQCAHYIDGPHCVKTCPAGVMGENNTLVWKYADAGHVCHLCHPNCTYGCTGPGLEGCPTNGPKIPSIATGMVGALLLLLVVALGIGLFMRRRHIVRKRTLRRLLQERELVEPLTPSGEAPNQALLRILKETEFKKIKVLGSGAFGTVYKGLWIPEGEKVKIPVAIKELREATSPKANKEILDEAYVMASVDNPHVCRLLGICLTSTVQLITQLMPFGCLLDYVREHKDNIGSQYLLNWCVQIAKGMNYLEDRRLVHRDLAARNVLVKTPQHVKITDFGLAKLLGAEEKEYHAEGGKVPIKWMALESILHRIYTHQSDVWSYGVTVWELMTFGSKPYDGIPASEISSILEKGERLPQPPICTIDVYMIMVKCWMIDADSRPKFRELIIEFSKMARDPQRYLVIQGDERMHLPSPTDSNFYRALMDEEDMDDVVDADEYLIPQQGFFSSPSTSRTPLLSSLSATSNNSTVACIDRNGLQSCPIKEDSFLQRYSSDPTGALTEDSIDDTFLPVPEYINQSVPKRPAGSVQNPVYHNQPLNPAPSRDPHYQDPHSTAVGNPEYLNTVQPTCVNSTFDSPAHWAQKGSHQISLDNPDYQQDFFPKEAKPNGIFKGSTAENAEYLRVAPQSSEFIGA
Test [8] has as its target Follistatin-related protein 3 (Homo sapiens) (UniProt O95633). Description: compounds binding follistatin-related protein 3 – biochemical, small-molecule microarray, 635 nm fluorescence, primary screen (AID 1105).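 Further: score merges emission near 667 nm and signal to noise per printed spot across three slides.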 Conditions: FSTL3 binding, higher = more signal.
Test [9] deals with Dickkopf-related protein 1 (Homo sapiens) (UniProt O94907). Briefly: small molecules binding DKK1 protein – biochemical, small-molecule microarray, 635 nm fluorescence scan, primary screen (AID 1106).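 Further: score merges emission near 667 nm with signal to noise over three replicate slides.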 Conditions: higher = more signal.
Chain of Dickkopf-related protein 1 (Homo sapiens) (O94907 whole entry, looked up): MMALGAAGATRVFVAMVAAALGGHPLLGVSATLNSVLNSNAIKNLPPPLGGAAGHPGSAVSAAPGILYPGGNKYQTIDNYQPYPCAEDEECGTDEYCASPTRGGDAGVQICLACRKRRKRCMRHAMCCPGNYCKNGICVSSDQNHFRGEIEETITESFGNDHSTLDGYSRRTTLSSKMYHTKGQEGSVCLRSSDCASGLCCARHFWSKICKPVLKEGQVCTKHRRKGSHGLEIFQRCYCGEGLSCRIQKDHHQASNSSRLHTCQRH
The subject of test [10] is Inhibin beta A chain (activin A). Description: small molecules binding activin A – biochemical, small-molecule microarray, 635 nm fluorescence scan, primary screen (AID 1107).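 Further: mouse activin A protein probed at 4.33 µg/mL on printed slides; score merges bound-protein fluorescence near 667 nm with spot signal-to-noise.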 Conditions: INHBA, higher = more signal.

The structures appear in SMILES notation. Calls of active or inactive are those of the source.

Chain of Follistatin-related protein 3 (Homo sapiens) (O95633 whole entry, looked up): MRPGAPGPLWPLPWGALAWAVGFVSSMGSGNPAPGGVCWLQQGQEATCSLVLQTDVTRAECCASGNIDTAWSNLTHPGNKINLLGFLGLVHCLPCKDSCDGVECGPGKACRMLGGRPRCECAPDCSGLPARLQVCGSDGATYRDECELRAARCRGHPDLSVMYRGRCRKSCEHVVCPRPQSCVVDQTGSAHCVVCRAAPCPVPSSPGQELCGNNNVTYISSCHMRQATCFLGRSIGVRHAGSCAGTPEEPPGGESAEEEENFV
Chain of Fibroblast growth factor 10 (Homo sapiens) (O15520 whole entry, looked up): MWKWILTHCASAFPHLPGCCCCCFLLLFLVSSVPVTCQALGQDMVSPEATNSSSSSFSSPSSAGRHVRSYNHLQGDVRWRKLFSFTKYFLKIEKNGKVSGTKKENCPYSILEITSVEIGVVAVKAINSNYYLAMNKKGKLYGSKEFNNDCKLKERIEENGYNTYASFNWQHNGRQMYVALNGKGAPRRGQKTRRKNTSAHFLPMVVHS

Regarding `COC(=O)[C@@]1(Cc2ccc(F)cc2)[C@H]2c3cc(C(=O)N(C)C)n(Cc4ccc(C(F)(F)F)nc4)c3C[C@H]2CN1C(=O)c1ccccc1`, the composite z-score is 1.12 in test [1]; -0.154 in test [2]; -0.252 in [3]; 0.776 in test [5]; 1.36 in test [6]; 0.389 in [7]. The composite z-score in test [8] came out at 1.42; in test [9], 0.638; in [10] it was 0.876. In addition, the z-score in test [4] was -0.622 (inactive).
Take `O=C(NCC(F)(F)F)[C@@H]1c2ccccc2C(=O)N(Cc2cc(C(F)(F)F)cc(C(F)(F)F)c2)[C@H]1c1ccc(CO)cc1`: the composite z-score in test [1] is 1.78; in test [2] it was -0.207; in test [3] it was 0.272; in [5], 0.728; in [6], -0.137; in test [7], -0.284. In addition, the composite z-score in [8] was -0.145; in test [9] it was 0.382; in [10] it was 0.0807. Moreover, in [4], the z-score was 0.245 (inactive).
For `CCOC(=O)C[C@H]1[C@H](OC(=O)Cc2ccc3c(c2)OCO3)[C@@H](NC(=O)CC(C)C)c2cc(OCCCO)ccc2N1C(=O)c1ccc2ccccc2n1`, the composite z-score in [1] is 1.26; in test [2], 0.0956; in test [3], -0.252; in [5], 0.891; in test [6], 0.614; in [7], 0.255. In addition, the figures for the composite z-score in test [8], in test [9] and in test [10] were 1.19, 0.743 and 0.242, respectively. For the same molecule, the z-score in [4] is -0.881 (inactive).
Regarding `CC(C)(C)OC(=O)CC[C@@]1(C(=O)N2CCOCC2)N=C(c2ccc(OCCCO)cc2)O[C@@H]1c1ccccc1CN=[N+]=[N-]`, the composite z-score in [1] amounted to 1.23; in [2] it was 0.956; in [3], 1.15; in test [5] it was 1.28; in test [6] it was 0.818; in test [7] it was 0.234. Also, the figures for the composite z-score in test [8], in test [9] and in test [10] were 0.488, -0.0447 and 1.01, respectively. For the same molecule, in test [4], the z-score was 0.178 (inactive).
For `C=CCNC(=O)[C@H]1[C@@H]2C(=O)O[C@@H](c3ccccc3)[C@@H](c3ccccc3)N2[C@@H](c2ccc(O)cc2)[C@]12C(=O)Nc1ccc(C#CCC(C(=O)OC)C(=O)OC)cc12`, the composite z-score in test [1] is -0.147; in [2], 0.199; in test [3] it was 0.599; in [5], 0.727; in test [6], 1.04; in [7], -0.195. In addition, the results for the composite z-score in [8], in [9] and in test [10] were 0.339, 0.415 and 1.08, respectively. Moreover, the z-score in [4] was -0.0204 (inactive).
In the case of `C=CCNC(=O)[C@H]1[C@@H]2C(=O)O[C@@H](c3ccccc3)[C@@H](c3ccccc3)N2[C@@H](c2ccc(OCCO)cc2)[C@]12C(=O)Nc1ccc(C#Cc3ccc(OC)cc3)cc12`, the composite z-score worked out at 1.34 in test [1]; 0.626 in test [2]; 0.632 in [3]; 1.23 in test [5]; 1.33 in test [6]; 0.486 in test [7]. The composite z-score in test [8] is 1.17; in [9], 0.736; in test [10] it was -0.274. In addition, the z-score in test [4] was -0.258 (inactive).
In the case of `OCCCc1cc[n+](Cc2cc3c(cc2Br)OCO3)cc1`, the composite z-score in test [1] is -0.837; in test [2], -0.0013; in test [3], 0.706; in test [5], -0.741; in [6], -1.84; in test [7], -1.15. In addition, the values for the composite z-score in test [8], in [9] and in [10] were -0.725, -0.625 and 0.783, respectively. For the same molecule, the z-score in [4] is 0.341 (inactive).
On to `O=C(CS)NCCCCCCNC(=O)[C@H]1C[C@H]2C(=O)NCC(=O)N2[C@H]1c1cccc(OCCO)c1`, for which the composite z-score in [1] is 1.09; in test [2] it was -0.0292; in [3], -0.027; in test [5], 0.901; in test [6] it was -0.21; in test [7] it was 0.696. For the same molecule, the results for the composite z-score in [8], in test [9] and in test [10] were 0.604, 0.602 and 0.665, respectively. In test [4], the z-score is -2.02 (inactive).
As to `COC(=O)[C@@]1(Cc2ccc(F)cc2)[C@H]2c3cc(C(=O)N4CCCC4)n(C[C@H](O)CO)c3C[C@H]2CN1C(=O)c1ccccc1`, the composite z-score in test [1] was 0.543; in test [2], 1.48; in test [3], 0.609; in test [5] it was 0.0396; in [6], 0.094; in test [7] it was -0.0057. Also, the composite z-score in [8] was determined as 0.111; in test [9] it was 0.145; in [10], 0.549. For the same molecule, in test [4], the z-score was 0.749 (inactive).
For the molecule `CO[C@H]1O[C@H](CO)[C@@H](OC(=O)CCc2ccccc2)[C@@H]2OC(=O)[C@@H](Cc3ccc4ccccc4c3)C/C=C/C[C@H](Cc3ccc4ccccc4c3)C(=O)O[C@@H]12`, the composite z-score is 1.08 in test [1]; -0.653 in test [2]; 0.46 in test [3]; -0.361 in test [5]; -0.346 in test [6]; -0.691 in test [7]. For the same molecule, the composite z-score in test [8] was 0.0223; in [9], -1.19; in test [10], 0.499. In addition, in test [4], the z-score is -0.779 (inactive).
Take `COC(=O)C(CC#Cc1ccc2c(c1)[C@]1(C(=O)N2)[C@H](C(=O)N2CCCCCCC2)[C@H]2C(=O)O[C@H](c3ccccc3)[C@H](c3ccccc3)N2[C@@H]1c1ccc(OCCO)cc1)C(=O)OC`: the composite z-score turned out to be 2.26 in test [1]; 2.85 in test [2]; 1.58 in test [3]; 1.63 in test [5]; 1.5 in test [6]; 1.94 in test [7]. Further, the composite z-score turned out to be 1.71 in test [8], 2.55 in [9] and 1.73 in test [10]. Besides, in test [4], the z-score is 0.741 (inactive).
Consider `CCOC(=O)C[C@H]1[C@H](OC(=O)c2ccc(-c3ccccc3)cc2)[C@@H](NC(=O)c2ccc(-c3ccccc3)cc2)c2cc(OCCCO)ccc2N1C(=O)c1ccccc1`, for which the composite z-score in [1] amounted to 0.518; in test [2], 0.685; in test [3], 0.365; in test [5], 0.79; in [6], 0.477; in [7], 0.101. Besides, the composite z-score was 0.719 in test [8], 0.69 in test [9] and -0.12 in test [10]. The z-score in [4] was 0.594 (inactive).
Turning to `Cc1c(NC(=O)/C(C#N)=C/C=C/c2ccc([N+](=O)[O-])cc2)c(=O)n(-c2ccccc2)n1C`, the composite z-score in test [1] is 1.18; in [2] it was 1.24; in [3], 0.761; in test [5], 1.19; in test [6], 1.15; in test [7], 0.404. Further, the composite z-score in test [8] is 1.21; in test [9], 0.534; in test [10], 0.256. For the same molecule, the z-score in [4] was 0.652 (inactive).
In the case of `[N-]=[N+]=Nc1ccccc1C[C@@]1(C(=O)NCc2ccccc2)N=C(c2ccc(OCCCO)cc2)O[C@@H]1c1ccccc1`, the composite z-score stood at 1.22 in test [1]; 0.95 in test [2]; 1.03 in test [3]; 1.14 in test [5]; 1.29 in test [6]; 0.165 in [7]. In addition, the values for the composite z-score in test [8], in test [9] and in test [10] were 1.06, 0.313 and 0.838, respectively. In addition, in [4], the z-score was -0.0448 (inactive).
